From ChEMBL document CHEMBL3988442, “University of Dundee, Small-Polar-MMV Screening Library” (2021)

biological target: T1, Proteasome subunit beta (Trypanosoma cruzi) (UniProt O96673); experiment: Trypanosoma cruzi proteasome chymotrypsin-like activity (TcProtChymo) assay.; type: functional; parameters: scale not given: in the data most compounds retested in dose-response had high values; details: 9.37 µM
T1 sequence (whole entry): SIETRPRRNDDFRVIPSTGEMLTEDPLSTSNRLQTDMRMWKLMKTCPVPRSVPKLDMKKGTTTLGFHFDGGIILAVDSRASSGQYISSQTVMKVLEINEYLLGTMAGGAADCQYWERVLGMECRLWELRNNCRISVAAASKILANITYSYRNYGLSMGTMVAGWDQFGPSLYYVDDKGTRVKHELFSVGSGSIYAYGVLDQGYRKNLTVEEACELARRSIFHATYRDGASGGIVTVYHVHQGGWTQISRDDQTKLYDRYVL

Row | SMILES | Percent Effect [%]
1 | Cn1cnnc1C1CCCN(C(=O)c2cc(Cl)c3c(c2)OCO3)C1 (stereo not given) | 8.57
2 | NC(=O)c1ccc(S(=O)(=O)NC(=O)COc2ccc3c(c2)CCC3)cc1 | 4.01
3 | Cc1ccccc1N1CCN(C(=O)c2ccc[nH]2)C(C)C1 (stereo not given) | 9.25
4 | CC(C)c1cc(NC(=O)CN2CCC(N3CCNC3=O)CC2)on1 | 0.877
5 | O=S(=O)(CCNC1CCc2ncnn2C1)c1ccccc1 (stereo not given) | 5.09
6 | c1ccc(-c2nc(CN3CCOC(Cn4cccn4)C3)no2)cc1 (stereo not given) | 7.38
7 | COc1ncccc1CNC(=O)NCCNC(=O)c1ccco1 | 16
8 | c1cnc(N2CCC3(CC2)CN(CC2CC2)c2ccccc23)nc1 | -0.0858
9 | CN(C)S(=O)(=O)N1CCN(C(=O)c2ccc3ccn(C)c3c2)CC1 | 13.9
10 | Cc1ccc(C(CNC(=O)NCc2cc[nH]n2)N2CCOCC2)o1 (stereo not given) | 14.1
11 | COCCc1noc(CN2CCCCC2Cn2cc(C)cn2)n1 (stereo not given) | 3.84
12 | O=C(COCc1ccccc1)N1CCC(OCc2cccnc2)CC1 | 9.42
13 | CCc1n[nH]c(C2CN(C(=O)c3nc(C)ncc3Cl)CCO2)n1 (stereo not given) | -0.351
14 | COc1cc(CNC(=O)C2CC(=O)N(C(C)C)C2)ccn1 (stereo not given) | 12.7
15 | O=C(Cc1cccs1)N1CC[C@H]2[C@@H]1CCC(=O)N2c1cccnc1 | 16.1
16 | CS(=O)(=O)NCc1ncn2c1CN(C(=O)CC1CCCC1)CCC2 | 2.91
17 | CCOCC1CC2(CCN(C(=O)c3ccccc3F)CC2)CO1 (stereo not given) | -0.794
18 | CCn1c(C)cc(C(=O)N2CCCC(n3nc(C)nc3C)C2)c1C (stereo not given) | 4.35
19 | Cc1cnn(CC2CCCN2CC(=O)Nc2cc(C)nn2C)c1 (stereo not given) | -5.44
20 | O=C(c1ccco1)N1CCC2(CC1)C(=O)NCCN2CC1CC1 | 15.1

Row | SMILES | Percent Effect [%]
21 | COc1ccc(C(=O)N2C[C@@H](CN3CCOCC3)[C@@H](CO)C2)c(C)c1 | 1.71
22 | O=C(c1ccc(F)cc1F)N1CC[C@H](O)[C@@H](N2CCOCC2)CC1 | 3.94
23 | Cc1cnn(C(C)C2CC2)c1NC(=O)c1cnccn1 (stereo not given) | -1.03
24 | COc1ncc(C2(O)CCN(Cc3ccccc3O)CC2)c(OC)n1 | 13.6
25 | CC1CCCN(C(=O)c2cccc(CS(C)(=O)=O)c2)C1 (stereo not given) | 22.4
26 | O=C(Nc1cccnc1)[C@H]1C[C@H]2OCC[C@H]2N(C(=O)c2ccsc2)C1 | 10.5
27 | CCC1CN(C(=O)c2ccc(Cl)cc2O)CCN1C(C)C (stereo not given) | 6.34
28 | Cc1cnc(C(=O)N2CCCCC2c2[nH]ncc2S(C)(=O)=O)cn1 (stereo not given) | 4.93
29 | CCN1C(=O)CCCC12CCCN(C(=O)c1conc1C)C2 (stereo not given) | 5.75
30 | COc1cc(C(=O)N2CCCS2(=O)=O)ccc1C | 14.7
31 | Cc1ncsc1-c1nnc(C2CCN(CC3CCCCC3)CC2)o1 | 14.8
32 | CCn1cnnc1CNC(=O)N1CCOCC1 | 2.97
33 | O=C1C(NCc2nnc3n2CCCC3)CCN1c1ccccc1 (stereo not given) | -2.99
34 | CC(NC(=O)CCn1cncn1)c1nnc2n1CCCCC2 (stereo not given) | 1.93
35 | CC(=O)N1[C@H](CN(C)C)C[C@@H]2CN(C(=O)c3cccc(F)c3)CC[C@@H]21 | 14.2
36 | Cc1ccc(C(N)c2cccc(S(C)(=O)=O)c2)cc1 (stereo not given) | 5.34
37 | COc1cccc2c1OCC(C(=O)N1CCN(S(C)(=O)=O)CC1)C2 (stereo not given) | 9.25
38 | Cc1ccc(C(=O)N2C[C@@H](OCC3CCOCC3)[C@H]3OCCC[C@H]32)o1 | 9.44
39 | CC(Cn1cccn1)NC(=O)N1CCN(Cc2cccs2)CC1 (stereo not given) | 17.4
40 | Cc1nc(C2CCCN(C(=O)CO)C2)cc(N2CCOCC2)n1 (stereo not given) | 13.7

organism: Homo sapiens; experiment: To identify inhibition of the IFN signalling (Jak-Stat) pathway via expression of an eGFP reporter gene under the control of an IFN-stimulated response element (ISRE) containing MxA promoter.; type: functional; parameters: scale not given: direction of the effect not stated beside the values; details: 30 µM

Row | SMILES | Percent Effect [%]
41 | Cn1cnnc1C1CCCN(C(=O)c2cc(Cl)c3c(c2)OCO3)C1 (stereo not given) | 4.91
42 | NC(=O)c1ccc(S(=O)(=O)NC(=O)COc2ccc3c(c2)CCC3)cc1 | 4.26
43 | Cc1ccccc1N1CCN(C(=O)c2ccc[nH]2)C(C)C1 (stereo not given) | 27.5
44 | CC(C)c1cc(NC(=O)CN2CCC(N3CCNC3=O)CC2)on1 | 23.3
45 | O=S(=O)(CCNC1CCc2ncnn2C1)c1ccccc1 (stereo not given) | 0.944
46 | c1ccc(-c2nc(CN3CCOC(Cn4cccn4)C3)no2)cc1 (stereo not given) | 4.88
47 | COc1ncccc1CNC(=O)NCCNC(=O)c1ccco1 | 18.4
48 | c1cnc(N2CCC3(CC2)CN(CC2CC2)c2ccccc23)nc1 | 15
49 | CN(C)S(=O)(=O)N1CCN(C(=O)c2ccc3ccn(C)c3c2)CC1 | 5.78
50 | Cc1ccc(C(CNC(=O)NCc2cc[nH]n2)N2CCOCC2)o1 (stereo not given) | 24.3
51 | COCCc1noc(CN2CCCCC2Cn2cc(C)cn2)n1 (stereo not given) | 12.7
52 | O=C(COCc1ccccc1)N1CCC(OCc2cccnc2)CC1 | 35.8
53 | CCc1n[nH]c(C2CN(C(=O)c3nc(C)ncc3Cl)CCO2)n1 (stereo not given) | 2.84
54 | COc1cc(CNC(=O)C2CC(=O)N(C(C)C)C2)ccn1 (stereo not given) | 24.4
55 | O=C(Cc1cccs1)N1CC[C@H]2[C@@H]1CCC(=O)N2c1cccnc1 | -2.71
56 | CS(=O)(=O)NCc1ncn2c1CN(C(=O)CC1CCCC1)CCC2 | 12.6
57 | CCOCC1CC2(CCN(C(=O)c3ccccc3F)CC2)CO1 (stereo not given) | -3.95
58 | CCn1c(C)cc(C(=O)N2CCCC(n3nc(C)nc3C)C2)c1C (stereo not given) | 4.11
59 | Cc1cnn(CC2CCCN2CC(=O)Nc2cc(C)nn2C)c1 (stereo not given) | 0.341
60 | O=C(c1ccco1)N1CCC2(CC1)C(=O)NCCN2CC1CC1 | 8.56

Row | SMILES | Percent Effect [%]
61 | COc1ccc(C(=O)N2C[C@@H](CN3CCOCC3)[C@@H](CO)C2)c(C)c1 | -27.6
62 | O=C(c1ccc(F)cc1F)N1CC[C@H](O)[C@@H](N2CCOCC2)CC1 | 12.8
63 | Cc1cnn(C(C)C2CC2)c1NC(=O)c1cnccn1 (stereo not given) | 16.7
64 | COc1ncc(C2(O)CCN(Cc3ccccc3O)CC2)c(OC)n1 | -5.87
65 | CC1CCCN(C(=O)c2cccc(CS(C)(=O)=O)c2)C1 (stereo not given) | 6.02
66 | O=C(Nc1cccnc1)[C@H]1C[C@H]2OCC[C@H]2N(C(=O)c2ccsc2)C1 | -7.28
67 | CCC1CN(C(=O)c2ccc(Cl)cc2O)CCN1C(C)C (stereo not given) | 12.9
68 | Cc1cnc(C(=O)N2CCCCC2c2[nH]ncc2S(C)(=O)=O)cn1 (stereo not given) | -6.39
69 | CCN1C(=O)CCCC12CCCN(C(=O)c1conc1C)C2 (stereo not given) | 14
70 | COc1cc(C(=O)N2CCCS2(=O)=O)ccc1C | 1.35
71 | Cc1ncsc1-c1nnc(C2CCN(CC3CCCCC3)CC2)o1 | 25.8
72 | CCn1cnnc1CNC(=O)N1CCOCC1 | -3.83
73 | O=C1C(NCc2nnc3n2CCCC3)CCN1c1ccccc1 (stereo not given) | 18.5
74 | CC(NC(=O)CCn1cncn1)c1nnc2n1CCCCC2 (stereo not given) | 17.2
75 | CC(=O)N1[C@H](CN(C)C)C[C@@H]2CN(C(=O)c3cccc(F)c3)CC[C@@H]21 | 14.5
76 | Cc1ccc(C(N)c2cccc(S(C)(=O)=O)c2)cc1 (stereo not given) | 27
77 | COc1cccc2c1OCC(C(=O)N1CCN(S(C)(=O)=O)CC1)C2 (stereo not given) | 11.4
78 | Cc1ccc(C(=O)N2C[C@@H](OCC3CCOCC3)[C@H]3OCCC[C@H]32)o1 | 6.42
79 | CC(Cn1cccn1)NC(=O)N1CCN(Cc2cccs2)CC1 (stereo not given) | 12.5
80 | Cc1nc(C2CCCN(C(=O)CO)C2)cc(N2CCOCC2)n1 (stereo not given) | 6.91
